Data taken from PubChem BioAssay (NCATS).
Records with an inconclusive call do not appear. Calls of active or inactive are those of the source. The call rests on the fitted dose curve; in most records, active means well fitted curve in the direction sought with a large enough effect; inconclusive means small, poorly fitted or top-dose-only effect, or another doubt; inactive means no such curve, though single readings can be large; an effect the other way counts as inactive or inconclusive.

How the values were obtained:
MCC-26 = test: qHTS assay to identify novel small-molecules to repurpose for Merkel cell carcinoma treatment (AID 1296009); details: MCC and control cell lines, CellTiter-Glo viability, 72 h; series mostly up to 46 µM; further: nearly all actives have a fitted effect of over 60% in size
Outline: (§1)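 qHTS format: cells treated with library compounds in DMSO across 8 (NPC) or 11 (MIPE) concentrations. Readout after 72 hr at 37 degree celsius was CellTiter-Glo luminescence.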

WaGa = test: as above; details: MCC and control cell lines, CellTiter-Glo viability, 72 h; series mostly up to 46 µM
Outline: as §1

MKL-1 = test: as above; details: MCC and control cell lines, CellTiter-Glo viability, 72 h; series mostly up to 46 µM
Outline: as §1

MKL-2 = test: as above; details: MCC and control cell lines, CellTiter-Glo viability, 72 h; series mostly up to 46 µM
Outline: as §1

UISO = test: as above; details: MCC and control cell lines, CellTiter-Glo viability, 72 h; series mostly up to 46 µM
Outline: as §1

NIH3T3 = test: as above; details: MCC and control cell lines, CellTiter-Glo viability, 72 h; at 44.8 µM (top of the series) unless noted
Outline: as §1

C33A = test: Primary qHTS to identify gynecologic anti-cancer compounds using libraries of approved drugs and bioactive compounds (AID 1345084); details: Gynecologic cancer cell panel viability, ATPlite luminescence, 48 h; series mostly up to 57.5 µM; further: nearly all actives have a fitted effect of over 55% in size
Outline: (§2)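 48 h compound exposure at 37 C, 5% CO2; five-point qHTS. ATPlite luminescence readout of cell ATP.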

CASKI = test: as above; details: Gynecologic cancer cell panel viability, ATPlite luminescence, 48 h; series mostly up to 57.5 µM
Outline: as §2

Es-2 = test: as above; details: Gynecologic cancer cell panel viability, ATPlite luminescence, 48 h; series mostly up to 57.5 µM
Outline: as §2

HeLa = test: as above; details: Gynecologic cancer cell panel viability, ATPlite luminescence, 48 h; series mostly up to 57.5 µM
Outline: as §2

Measured: Potency
Potency means the concentration at half of the fitted maximal effect.

NC(=O)N1CCC(CC(=O)N2CCC([C@H]3c4ncc(Br)cc4CCc4cc(Cl)cc(Br)c43)CC2)CC1
active: WaGa 11.8 µM
inactive: MCC-26

COc1cc(OC)cc(-c2ccc3ncc4ccc(=O)n(-c5ccc(N6CCNCC6)c(C(F)(F)F)c5)c4c3c2)c1
active: MKL-1 18.7 µM | MKL-2 8.33 µM | UISO 16.6 µM

CCCCOc1ccc(C(=O)Nc2ccc(F)cc2F)cc1
not listed: MCC-26
inactive: all other assays above

O=C(Nc1ccc(Oc2ccnc3[nH]ccc23)c(F)c1)c1cccn(-c2ccc(F)cc2)c1=O
not listed: MCC-26
inactive: all other assays above

C[C@H](NC(=O)[C@@H](O)c1cc(F)cc(F)c1)C(=O)N[C@@H]1C(=O)N(C)c2ccccc2-c2ccccc21
inactive: MKL-1 | MKL-2 | UISO | WaGa

Nc1ncn([C@@H]2O[C@H](CO)[C@@H](O)[C@@H]2O)c(=O)n1
inactive: MKL-1 | MKL-2

CN1CCc2c(c3ccccc3n2Cc2ccc(C(=O)NO)cc2)C1
inactive: MCC-26 | C33A | CASKI | Es-2 | HeLa
active: WaGa 20.9 µM

C[C@@]12C[C@@]3(O)O[C@@H](O1)[C@]1(COC(=O)c4ccccc4)[C@@H]3C[C@@]12O[C@@H]1O[C@H](CO)[C@@H](O)[C@H](O)[C@@H]1O
inactive: MKL-1 | MKL-2 | NIH3T3 | UISO | WaGa

CCn1c(=O)c2c(nc(C=Cc3ccc(OC)c(OC)c3)n2C)n(CC)c1=O
not listed: MCC-26 | MKL-2
inactive: all other assays above

CC(C)c1cc(C(C)C)c(CC(=O)NS(=O)(=O)Oc2c(C(C)C)cccc2C(C)C)c(C(C)C)c1
inactive: MKL-1 | MKL-2 | WaGa | C33A | CASKI | Es-2

C=CCNc1c(O)cc2c(O)c1C[C@@H](C)C[C@H](OC)[C@@H](O)[C@@H](C)C=C(C)[C@H](OC(N)=O)[C@@H](OC)C=CC=C(C)C(=O)N2
active: MKL-1 11.8 µM | UISO 2.35 µM | WaGa 2.09 µM

C=C1CCC2[C@](C)(CO)C(O)CC[C@]2(C)C1CC=C1C(=O)OCC1O (stereo not given in full)
inactive: MKL-1 | MKL-2 | UISO | WaGa

CS(=O)(=O)N1CCc2c(-c3cnc(N)nc3)nc(N3CCOCC3)nc21
inactive: MKL-1 | MKL-2
active: CASKI 2 µM | HeLa 3.55 µM

CC(=O)O[C@@]12CO[C@H]1C[C@H](O)[C@@]1(C)C(=O)[C@H](O)C3=C(C)[C@@H](OC(=O)C(O)[C@@H](NC(=O)OC(C)(C)C)c4ccccc4)C[C@@](O)([C@@H](OC(=O)c4ccccc4)[C@@H]21)C3(C)C (stereo not given in full)
inactive: MKL-1 | MKL-2 | UISO | WaGa

COC1=C2C[C@@H](C)C[C@H](OC)[C@@H](O)[C@@H](C)C=C(C)[C@H](OC(N)=O)[C@@H](OC)C=CC=C(C)C(=O)NC(=CC1=O)C2=O
active: MKL-1 11.8 µM | MKL-2 8.33 µM | WaGa 20.9 µM

CCCNC(=O)[C@H]1O[C@H]1C(=O)N[C@H](C(=O)N1CCC[C@@H]1C(=O)OC)C(C)CC (stereo not given in full)
active: MKL-1 5.26 µM | MKL-2 3.32 µM | UISO 18.7 µM | WaGa 8.33 µM

COc1cc(C=CC(=O)CC(=O)C=Cc2ccc(O)c(OC)c2)ccc1O
active: MKL-1 10.8 µM | MKL-2 8.55 µM | UISO 21.5 µM | WaGa 9.59 µM
